Drawing on PubChem BioAssay, this text covers growth inhibition, inhibition and outcome for 21 molecules.

Test [1] in a line: antimalarial activity against Dd2 strain (AID 2302;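 active = growth inhibition above 50% at the single 2 µM test dose, taken to imply half-maximal potency below 2 µM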;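 note: 0% = DMSO untreated growth and 100% = chloroquine plus artemisinin killed control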). As to conditions: P. falciparum Dd2 in RBCs, LDH growth readout, 72 h; at 2 µM; stronger effect = higher value.
Test [2] in a line: HepG2 cytotoxicity, primary screen, cytotoxicity control for P. falciparum antimalarial project, cell-based, ATP luminescence (AID 2303;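 active = inhibition above 50%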;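 note: 0% = DMSO wells and 100% = digitonin-killed cells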). As to conditions: HepG2 viability, 24-48 h, at 10 µM, stronger effect = higher value.
Test [3] deals with L-lactate dehydrogenase (Plasmodium falciparum (isolate CDC / Honduras)) (UniProt Q27743). Nature of the test: PfLDH activity inhibition – cell lysate, 3D7 strain, counter-screen for P. falciparum growth inhibition project (AID 2304).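 Note: 0% = vehicle and 100% = reference inhibitor.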 As to conditions: P. falciparum 3D7 crude extract, LDH APAD/NBT absorbance; at 2 µM; stronger effect = higher value.
Test [4] can be described thus: inhibition of 3D7 malaria parasite growth – strain 3D7 (AID 2306).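 Note: 0% = DMSO wells and 100% = chloroquine plus artemisinin control wells.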 As to conditions: P. falciparum 3D7 erythrocytic growth, LDH absorbance, 72 h; at 2 µM; stronger effect = higher value.
Test [5] deals with Calcium-dependent protein kinase 1 (Plasmodium falciparum (isolate 3D7)) (UniProt P62344). Nature of the test: PfCDPK1 kinase inhibitors, biochemical, TCAMS library (AID 1159585; cut-off not given, nearly all actives have IC50 up to about 0.98 µM;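 note: inhibitors leave more ATP so luminescence rises with inhibition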). As to conditions: recombinant PfCDPK1, Kinase-Glo ATP depletion luminescence.
For test [6], the target named is Plasmodium falciparum protein kinase 6 (PK6, PF3D7_1337100) (UniProt Q8IDW1). Put plainly: PfPK6 kinase inhibitors, biochemical, TCAMS library (AID 1159586). As to conditions: recombinant PfPK6, Kinase-Glo ATP depletion luminescence.
Test [7] has as its target Protein kinase 7 (PK7), Plasmodium falciparum 3D7 (PF3D7_0213400) (UniProt Q7YTF7). Put plainly: inhibition of Plasmodium PK7 catalytic activity – biochemical, TCAMS antimalarial set, Kinase-Glo luminescence (AID 1159587). As to conditions: recombinant PfPK7, Kinase-Glo ATP depletion luminescence.
Test [8] concerns the target Calcium-dependent protein kinase 4 (Plasmodium falciparum (isolate 3D7)) (UniProt Q8IBS5). Put plainly: PfCDPK4 kinase inhibitors, biochemical, TCAMS library (AID 1159588; cut-off not given, nearly all actives have IC50 up to about 0.91 µM). As to conditions: recombinant PfCDPK4, Kinase-Glo ATP depletion luminescence.

A number with no mark means an inactive call. For part of these data: Entries with a potency or affinity are not part of this list. Active and inactive are the calls of the source. Unless noted, the rule behind the calls is not given here.

Sequence of L-lactate dehydrogenase (Plasmodium falciparum (isolate CDC / Honduras)) (Q27743 whole entry, looked up): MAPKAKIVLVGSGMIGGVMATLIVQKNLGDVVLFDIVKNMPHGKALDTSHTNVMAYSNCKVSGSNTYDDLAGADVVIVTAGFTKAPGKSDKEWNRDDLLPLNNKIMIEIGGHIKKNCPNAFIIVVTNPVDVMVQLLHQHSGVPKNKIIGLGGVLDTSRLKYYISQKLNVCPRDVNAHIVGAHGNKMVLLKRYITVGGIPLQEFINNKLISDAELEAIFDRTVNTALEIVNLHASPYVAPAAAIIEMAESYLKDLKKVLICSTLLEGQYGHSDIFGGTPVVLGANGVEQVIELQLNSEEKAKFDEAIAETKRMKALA
Sequence of Protein kinase 7 (PK7), Plasmodium falciparum 3D7 (PF3D7_0213400) (Q7YTF7 1-343): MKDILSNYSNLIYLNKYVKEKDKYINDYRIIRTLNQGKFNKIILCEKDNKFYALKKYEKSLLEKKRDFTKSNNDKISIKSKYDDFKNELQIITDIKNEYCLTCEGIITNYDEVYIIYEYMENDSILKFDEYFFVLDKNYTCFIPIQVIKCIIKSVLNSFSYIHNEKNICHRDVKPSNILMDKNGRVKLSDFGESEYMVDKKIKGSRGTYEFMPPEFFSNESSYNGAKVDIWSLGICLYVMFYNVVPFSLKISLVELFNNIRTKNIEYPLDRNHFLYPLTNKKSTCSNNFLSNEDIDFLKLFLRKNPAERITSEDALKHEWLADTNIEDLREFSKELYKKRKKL
Sequence of Calcium-dependent protein kinase 1 (Plasmodium falciparum (isolate 3D7)) (P62344 whole entry, looked up): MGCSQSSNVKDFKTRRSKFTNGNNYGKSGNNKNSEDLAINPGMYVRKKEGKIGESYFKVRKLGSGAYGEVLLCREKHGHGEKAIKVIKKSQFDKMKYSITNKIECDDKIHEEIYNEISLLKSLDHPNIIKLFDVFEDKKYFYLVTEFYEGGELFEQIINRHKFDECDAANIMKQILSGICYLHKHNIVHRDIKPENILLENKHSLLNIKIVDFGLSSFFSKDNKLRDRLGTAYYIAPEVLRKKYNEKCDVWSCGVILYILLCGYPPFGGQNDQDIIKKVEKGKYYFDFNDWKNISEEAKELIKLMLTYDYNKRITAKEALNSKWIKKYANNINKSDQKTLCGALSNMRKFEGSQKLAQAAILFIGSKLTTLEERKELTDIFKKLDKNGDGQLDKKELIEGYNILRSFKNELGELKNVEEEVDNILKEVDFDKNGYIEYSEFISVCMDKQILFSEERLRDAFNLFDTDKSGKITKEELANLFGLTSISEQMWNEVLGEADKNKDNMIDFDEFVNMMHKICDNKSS
Sequence of Plasmodium falciparum protein kinase 6 (PK6, PF3D7_1337100) (Q8IDW1 1-305): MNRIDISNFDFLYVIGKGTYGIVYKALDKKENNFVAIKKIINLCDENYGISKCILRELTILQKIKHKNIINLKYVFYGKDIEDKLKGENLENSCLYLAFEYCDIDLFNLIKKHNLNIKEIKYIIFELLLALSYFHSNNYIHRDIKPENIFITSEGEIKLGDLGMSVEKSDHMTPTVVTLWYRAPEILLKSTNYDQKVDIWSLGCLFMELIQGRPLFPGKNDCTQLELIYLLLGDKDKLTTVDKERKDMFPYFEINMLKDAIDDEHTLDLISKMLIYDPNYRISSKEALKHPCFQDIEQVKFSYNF
Sequence of Calcium-dependent protein kinase 4 (Plasmodium falciparum (isolate 3D7)) (Q8IBS5 whole entry, looked up): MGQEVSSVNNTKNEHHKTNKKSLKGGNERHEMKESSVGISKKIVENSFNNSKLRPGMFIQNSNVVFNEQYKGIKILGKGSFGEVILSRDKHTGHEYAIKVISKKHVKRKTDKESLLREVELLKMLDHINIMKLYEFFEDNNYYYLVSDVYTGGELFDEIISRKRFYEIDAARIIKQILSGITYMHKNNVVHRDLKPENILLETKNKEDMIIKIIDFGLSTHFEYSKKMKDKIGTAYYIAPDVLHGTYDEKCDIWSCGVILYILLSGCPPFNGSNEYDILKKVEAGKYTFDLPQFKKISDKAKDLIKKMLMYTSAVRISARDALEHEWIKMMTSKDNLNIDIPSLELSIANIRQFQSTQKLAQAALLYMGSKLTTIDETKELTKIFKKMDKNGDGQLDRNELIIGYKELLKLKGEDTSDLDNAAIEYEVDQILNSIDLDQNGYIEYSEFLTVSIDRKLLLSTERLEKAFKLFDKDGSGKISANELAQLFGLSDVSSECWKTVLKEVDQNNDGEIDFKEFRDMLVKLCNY

In the case of `COc1ccc(C(=O)CC(=O)c2ccc(OC)cc2OC)c(OC)c1`, the growth inhibition in test [1] is -2%; in test [4] it was 98% (active). In addition, the inhibition is 1% in test [2] and 2% in test [3]. Moreover, the outcome in test [5], in test [6], in test [7] and in test [8] was inactive.
For `Cc1cc(NCc2ccccc2)nc(NCc2ccccc2)n1`, the results for the growth inhibition in test [1] and in test [4] were 18% and 91% (active), respectively. Further, the results for the inhibition in test [2] and in test [3] were 21% and 5%, respectively. For the same molecule, the outcome in test [5], in test [6], in test [7] and in test [8] was inactive.
For the molecule `CCCCCCOc1ccc(C(=O)N(Cc2ccccc2)c2c(-c3ccccc3)nc3cc(C)ccn23)cc1`, the growth inhibition in test [1] was 96% (active); in test [4], 95% (active). In addition, the results for the inhibition in test [2] and in test [3] were -8% and 3%, respectively. Also, the result in test [5], in test [6], in test [7] and in test [8] was inactive.
On to `CC(=O)N/N=C/[C@H](CCc1ccccc1)NC(=O)[C@H](CC(C)C)NC(=O)c1ccc(F)cc1`, for which the growth inhibition in test [1] is 86% (active); in test [4], 95% (active). The inhibition in test [2] was 2%; in test [3], -4%. The result in test [5], in test [6], in test [7] and in test [8] was inactive.
`Cc1cc(C(=O)Nc2ccc3c(c2)CCN3C2CCN(Cc3cccc(F)c3F)C2)no1` (stereo not drawn): the growth inhibition in test [1] was 94% (active); in test [4] it was 95% (active). The inhibition was 0% in test [2] and -4% in test [3]. In addition, the outcome in test [5], in test [6], in test [7] and in test [8] was inactive.
As to `C[C@@H]1CN(c2cnn(Cc3cccc(NC(=O)Nc4cccc(C(F)(F)F)c4)c3)c(=O)c2Cl)C[C@H](C)N1`, the growth inhibition in test [1] was 74% (active); in test [4], 96% (active). In addition, the inhibition is 19% in test [2] and -4% in test [3]. Also, the result in test [5], in test [6], in test [7] and in test [8] was inactive.
As for `O=C(Nc1cccc(-c2ccc(-c3nc4ccc(F)cc4[nH]3)cc2)c1)c1ccncc1`, the results for the growth inhibition in test [1] and in test [4] were 96% (active) and 101% (active), respectively. Further, the inhibition in test [2] is 52% (active); in test [3], -5%. Besides, the result in test [5], in test [6], in test [7] and in test [8] was inactive.
For `CCCNC[C@@H](O)[C@H](Cc1ccccc1)NC(=O)c1cc(NCC)cc(N2CCCCS2(=O)=O)c1`, the growth inhibition was 74% (active) in test [1] and 97% (active) in test [4]. Besides, the inhibition in test [2] is 0%; in test [3], -3%. The result in test [5], in test [6], in test [7] and in test [8] was inactive.
Consider `COc1ccc2c(NN=Cc3ccc(N(C)C)cc3)ccnc2c1`, for which the results for the growth inhibition in test [1] and in test [4] were 100% (active) and 102% (active), respectively. Besides, the inhibition is 12% in test [2] and -1% in test [3]. Moreover, the result in test [5], in test [6], in test [7] and in test [8] was inactive.
Turning to `O=C(Nc1ccc(-n2ccc(C(F)(F)F)n2)cc1)c1cccs1`, the growth inhibition in test [1] was 67% (active); in test [4], 89% (active). Besides, the inhibition is 6% in test [2] and -6% in test [3]. Moreover, the outcome in test [5], in test [6], in test [7] and in test [8] was inactive.
For the molecule `O=C(Nc1cccc(OCc2ccccc2)c1)c1ccc(CN2CCC(Cc3ccccc3)CC2)cc1`, the growth inhibition in test [1] was 27%; in test [4], 100% (active). In addition, the inhibition in test [2] is 41%; in test [3] it was 3%. Besides, the outcome in test [5], in test [6], in test [7] and in test [8] was inactive.
As to `N#Cc1ccc2[nH]cc(CN3CCC4(CC3)CN(CCNCc3ccccc3)C(=O)O4)c2c1`, the growth inhibition in test [1] is 0%; in test [4] it was 100% (active). Also, the inhibition was -5% in test [2] and -1% in test [3]. Moreover, the result in test [5], in test [6], in test [7] and in test [8] was inactive.
Turning to `c1ccc2c(c1)ncc1c3ccccc3[nH]c21`, the results for the growth inhibition in test [1] and in test [4] were 36% and 95% (active), respectively. Further, the inhibition is -1% in test [2] and -6% in test [3]. The outcome in test [5], in test [6], in test [7] and in test [8] was inactive.
Regarding `O=c1cc(NCCCNCc2scc(I)c2I)[nH]c2ccccc12`, the growth inhibition in test [1] was 73% (active); in test [4] it was 100% (active). The inhibition in test [2] is -16%; in test [3] it was -1%. In addition, the outcome in test [5], in test [6], in test [7] and in test [8] was inactive.
In the case of `O=C(Nc1ccc(Cn2ncc(N3CCCNCC3)c(Cl)c2=O)cc1)Nc1cc(Cl)cc(Cl)c1`, the figures for the growth inhibition in test [1] and in test [4] were 17% and 91% (active), respectively. Also, the inhibition in test [2] and in test [3] was 3% throughout. Also, the result in test [5], in test [6], in test [7] and in test [8] was inactive.
For `O=C1O[C@H](c2ccccc2)[C@H](c2ccccc2)N(C(=O)OCc2ccccc2)[C@H]1Cc1ccccc1C1CCCC1`, the growth inhibition in test [1] was -3%; in test [4], 97% (active). In addition, the inhibition was 56% (active) in test [2] and 1% in test [3]. The result in test [5], in test [6], in test [7] and in test [8] was inactive.
With `O=C(Nc1ccccc1)N1CCOC(CCN2CCC(F)(F)CC2)(c2ccc(Cl)c(Cl)c2)C1` (stereo not drawn), the growth inhibition is 100% (active) in test [1] and 102% (active) in test [4]. The inhibition in test [2] was 20%; in test [3], 3%. For the same molecule, the result in test [5], in test [6], in test [7] and in test [8] was inactive.
Consider `CC(C)(C)c1cc(C(=O)N2CCN(c3ccc(C(F)(F)F)cn3)CC2)n(Cc2ccc(F)cc2)n1`, for which the growth inhibition in test [1] is 26%; in test [4] it was 88% (active). For the same molecule, the figures for the inhibition in test [2] and in test [3] were 4% and -1%, respectively. Moreover, the result in test [5], in test [6], in test [7] and in test [8] was inactive.
Turning to `Nc1cccc(CNCc2ccc(-c3ccc(-c4nc5ccccc5[nH]4)s3)cc2)c1`, the growth inhibition in test [1] is 93% (active); in test [4], 100% (active). The inhibition in test [2] was 12%; in test [3], 4%. Also, the result in test [5], in test [6], in test [7] and in test [8] was inactive.
With `O=c1ccc(CNc2nc(NCCc3ccccc3)nc3cc(Cl)ccc23)c[nH]1`, the growth inhibition in test [1] is 78% (active); in test [4], 95% (active). In addition, the inhibition is 21% in test [2] and 3% in test [3]. Moreover, the outcome in test [5], in test [6], in test [7] and in test [8] was inactive.
`Cc1cc(C(=O)CSc2nc3ccccc3n2-c2ccccc2)c(C)n1C1CCS(=O)(=O)C1` (stereo not drawn): the growth inhibition in test [1] was -3%; in test [4], 92% (active). Besides, the inhibition in test [2] is -18%; in test [3], 0%. The result in test [5], in test [6], in test [7] and in test [8] was inactive.
